# Data as given in PubChem BioAssay AID624255 (Broad Institute, 2012).
# In all, about 77,000 compounds went through this assay and about 4,600 (6%) were called active. Another 1% or so got no clear call; they are omitted. The list comes from a sample in which actives are over-represented; it also holds similar structures and randomly drawn compounds. A number with no mark means an inactive call.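 Rule for the calls: active = mean inhibition above about 93%, with at least 55% of replicates each passing it (limit read from the data, passing the limit was not always enough); inconclusive = only one of those two conditions holds; inactive = neither condition holds.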
# Test: growth inhibition of T. cruzi in host fibroblasts – cell-based, beta-gal Tulahuen parasites, NIH3T3 host, luminescence, primary screen (AID 624255)
# Details: T. cruzi beta-gal in NIH3T3, GalScreen luminescence, 90 h; at 8.34 µM; hits give high values
row,SMILES,inhibition
1,CCCC#Cc1ccc([C@H]2[C@H](CO)N3CCCCN(S(=O)(=O)CC)C[C@@H]23)cc1,47.8%
2,CCNC(=O)Nc1ccc2c(c1)C(=O)N(C)[C@@H]1CC[C@H](CC(=O)NC3CCCCC3)O[C@H]1CO2,36%
3,Cc1ccc(S(=O)(=O)N(C)C[C@@H]2OCc3ccccc3-c3c(n(C)c4ccccc34)C(=O)N([C@@H](C)CO)C[C@@H]2C)cc1,60.7%
4,O=C(C[C@@H]1C[C@@H]2c3cc(NC(=O)c4ccc5c(c4)OCO5)ccc3O[C@@H]2[C@@H](CO)O1)NCc1ccc(Cl)cc1,97.9% (active)
5,CC(C)CC#Cc1cnc2c(c1)C(=O)N([C@H](C)CO)C[C@H](C)[C@H](CN(C)C(=O)Nc1ccccc1F)O2,53.1%
6,COc1cccc(S(=O)(=O)N2C[C@@H](O)COC[C@@H]3O[C@H](CC(=O)Nc4ccccc4)CC[C@H]32)c1,109% (active)
7,C[C@@H]1CCCCO[C@H](CN(C)S(C)(=O)=O)[C@@H](C)CN([C@@H](C)CO)C(=O)c2cc(NC(=O)CCC(F)(F)F)ccc2O1,31.3%
8,CO[C@H]1CC[C@H]2CCOc3c(C#N)cccc3C(=O)N(C)CC3(CCCCC3)CC(=O)N(C)C[C@@H]1O2,13.3%
9,C[C@H](O)C#Cc1ccc2c(c1)O[C@@H](CN(C)Cc1cccnc1)[C@H](C)CN([C@H](C)CO)S2(=O)=O,46.1%
10,C[C@@H]1CN([C@@H](C)CO)C(=O)Cc2cc(NS(=O)(=O)c3ccc(Cl)cc3)ccc2O[C@H]1CN(C)Cc1ccc(C(F)(F)F)cc1,-1.87%
11,O=C(C[C@H]1CC[C@@H]2[C@H](COC[C@@H](O)CN2Cc2cccc(-c3ccncc3)c2)O1)N1CCOCC1,65.1%
12,C[C@@H]1CCCCO[C@@H](CN(C)S(=O)(=O)c2ccc(F)cc2)[C@@H](C)CN([C@@H](C)CO)C(=O)c2cc(NC(=O)Nc3ccc4c(c3)OCO4)ccc2O1,23.6%
13,COc1ccc(S(=O)(=O)N(C)C[C@H]2OCCCC[C@H](C)Oc3ccc(NS(=O)(=O)c4c(C)noc4C)cc3C(=O)N([C@@H](C)CO)C[C@@H]2C)cc1,23.4%
14,C[C@@H]1CN([C@@H](C)CO)S(=O)(=O)c2ccc(C3=CCCCC3)cc2O[C@@H]1CN(C)C(=O)CN(C)C,84.4%
15,C[C@H](CO)N1C[C@H](C)[C@H](CN(C)CC2CC2)OCCCC[C@H](C)Oc2ccc(NC(=O)c3ccncc3)cc2C1=O,29.6%
16,C/C=C/c1ccc([C@H]2[C@@H](C#N)N(C(=O)CN3CCOCC3)[C@@H]2CO)cc1,80.8%
17,C[C@H](O)C#Cc1ccc2c(c1)O[C@H](CN(C)Cc1cccnc1)[C@@H](C)CN([C@H](C)CO)S2(=O)=O,34.8%
18,COCC#Cc1ccc([C@H]2[C@H](CO)N3CCCCN(Cc4ccncc4)C[C@@H]23)cc1,37.4%
19,C[C@@H]1CN([C@H](C)CO)C(=O)c2cc(Br)cnc2O[C@@H]1CN(C)C(=O)Nc1ccc(F)cc1,-142%
20,C[C@H](CO)N1C[C@H](C)[C@@H](CN(C)C(=O)C2CCCCC2)Oc2cc(-c3ccccc3)ccc2S1(=O)=O,103% (active)

row,SMILES,inhibition
1,O=S(=O)(N[C@@H]1CC[C@H](CCn2cc(-c3ccccc3F)nn2)O[C@H]1CO)c1ccc(F)cc1,41.8%
2,CO[C@@H]1CN(C)C(=O)c2cc(NC(=O)C3CCC3)ccc2OC[C@H](C)N(Cc2nccs2)C[C@H]1C,-2.54%
3,C[C@H](CO)N1C[C@H](C)[C@H](CN(C)C(=O)Nc2cccc3ccccc23)Oc2ncc(C#Cc3ccccc3)cc2C1=O,122% (active)
4,CN(C)C(=O)c1cccc(-c2ccc3c(c2)[C@H]2[C@H](CCN2C(=O)Cc2ccccc2)[C@H](CO)N3)c1,80.1%
5,COc1ccc(S(=O)(=O)N2C[C@@H](O)COC[C@H]3O[C@H](CC(=O)N[C@H]4CCN(Cc5ccccc5)C4)CC[C@@H]32)cc1,77.6%
6,O=S(=O)(c1ccccc1)N1CC[C@@H]2[C@@H](CO)Nc3ccc(C#Cc4cccc(F)c4)cc3[C@@H]21,105% (active)
7,O=C(C[C@H]1CC[C@@H]2[C@H](COC[C@H](O)CN2Cc2ccc(Oc3ccccc3)cc2)O1)N1CCN(c2ccccc2)CC1,117% (active)
8,CCCNC(=O)N(C)C[C@H]1Oc2ncc(C#CC(C)C)cc2C(=O)N([C@@H](C)CO)C[C@@H]1C,53.3%
9,C[C@@H]1CCCCO[C@H](CN(C)C(=O)Nc2cccc3ccccc23)[C@@H](C)CN([C@H](C)CO)C(=O)c2cc(NS(=O)(=O)c3cccs3)ccc2O1,87.5%
10,COc1ccc(NC(=O)N(C)C[C@@H]2Oc3c(NC(=O)NC4CCCCC4)cccc3C(=O)N([C@H](C)CO)C[C@H]2C)cc1,2.44%
11,C[C@H](CO)N1C[C@H](C)[C@H](CN(C)C(=O)Nc2ccc(C(F)(F)F)cc2)OCCCC[C@H](C)Oc2ccc(NC(=O)C3CCCCC3)cc2C1=O,99.4% (active)
12,CC(=O)N1[C@H](CN(CC2CCC2)C(=O)CN(C)C)[C@@H](c2ccccc2)[C@@H]1CO,54.9%
13,CN1c2ccc(-c3ccc(F)cc3)cc2[C@@H]2[C@@H](CCN2C(=O)c2cccnc2)[C@H]1CO,84%
14,COCC(=O)N1CCCCN2[C@H](CO)[C@@H](c3ccc(-c4ccc(OC)cc4)cc3)[C@@H]2C1,4.91%
15,O=C(Nc1ccccc1)N1C[C@H]2[C@@H](c3ccccc31)[C@@H](CO)N2Cc1cocn1,65%
16,COc1ccc(CN(C)C[C@@H]2OCCCC[C@@H](C)Oc3ccc(NC(=O)Nc4ccc(OC)cc4)cc3C(=O)N([C@@H](C)CO)C[C@@H]2C)cc1,24.8%
17,C[C@@H]1CCCCO[C@@H](CN(C)C(=O)Nc2cccc3ccccc23)[C@@H](C)CN([C@H](C)CO)C(=O)c2cc(NS(C)(=O)=O)ccc2O1,-3.68%
18,C[C@@H]1CN([C@@H](C)CO)C(=O)c2cc(-c3cncnc3)cnc2O[C@H]1CN(C)C(=O)c1cccc(F)c1,0.0585%
19,CC(C)(O)C#Cc1ccc([C@@H]2[C@H](CO)N3CCCCN(C(=O)c4cccc(F)c4)C[C@@H]23)cc1,112% (active)
20,C[C@@H]1CN([C@H](C)CO)C(=O)c2cc(NC(=O)Cc3ccccc3)ccc2O[C@@H](C)CCCCO[C@H]1CN(C)C(=O)Cc1ccccc1,-33.3%
